uPA surface inh: inhibitors of cell surface uPA generation; cell surface uPA generation assay, qHTS; Potency, µM (highest dose often 38.3 µM), for the others: top-dose activity change, negative = inhibition, hits mostly inhibitors; 0.31% of 330,000 active; AID 540303; active means well fitted inhibition curve with a large enough effect; inconclusive means small, poorly fitted or top-dose-only effect; inactive means no such curve, though single readings can be large or run the other way; tested in mouse RAW 264.7 cells; further: potency means the concentration at half of the fitted maximal effect; on the % scale 0 is the no-effect control and ±100 the full control effect; nearly all actives have a fitted effect of over 55% in size
TSG101-PTAP inh: blocks PTAP/TSG101 interaction to inhibit HIV-1 budding. Fluorescence polarization, FITC-PTAP peptide / Tsg101 binding. Q99816. AID 493005. Potency, µM (series often up to 115 µM), for the others: top-dose activity change, negative = inhibition, hits mostly inhibitors. 340,000 tested, under 10 active; active means well fitted inhibition curve with a large enough effect in the main read-out, with a control signal flat, not every such curve was filed as active; inconclusive means small, poorly fitted or top-dose-only effect, or effect the other way, or a change in a side signal; inactive means no such curve, though single readings can be large or run the other way; further: potency means the concentration at half of the fitted maximal effect; % of control where 0% means no effect
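Tsg101 binding domain (10 uM final) was mixed with compound and a FITC-labeled PTAP peptide (50 nM final) in HEPES pH 7.5 buffer with NaCl, Tween 20, EDTA and TCEP; fluorescence polarization was read after 20 min at r.t.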
TSHR antag: human thyrotropin receptor antagonism. P16473. TSHR-expressing cells, TSH-stimulated cAMP HTRF, 2 h; stronger effect = lower value. activity change, negative = inhibition, % at 11.5 µM. 0.2% of 330,000 active;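 active means activity change below a set negative limit, meaning inhibition stronger than a set level, cut at about -70% in these data; inconclusive means activity change between two set negative limits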; further: on the % scale 0 is the no-effect control and ±100 the full control effect
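Competitive HTRF cAMP read-out (cryptate anti-cAMP antibody, cAMP-d2; 30 min, room temperature) in freshly harvested TSHR cells. Compounds added before TSH at EC80 (4nM final), followed by 2 hours' incubation at 37 deg C.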
PLK1 PBD inh: PLK1 (human) polo-box domain binding inhibition | P53350 | Plk1 PBD binding of FITC phosphopeptide, fluorescence polarization | Potency, µM, inactives show max response, negative = inhibition, most hits filed as inhibitors | 2.8% of 360,000 active | AID 720504; further: potency means the concentration at half of the fitted maximal effect; series mostly up to about 57 µM; on the % scale 0 is the no-effect control and ±100 the full control effect; nearly all actives have a fitted effect of over 65% in size
Target sequence (P53350 whole entry, looked up, the tested form may be a part): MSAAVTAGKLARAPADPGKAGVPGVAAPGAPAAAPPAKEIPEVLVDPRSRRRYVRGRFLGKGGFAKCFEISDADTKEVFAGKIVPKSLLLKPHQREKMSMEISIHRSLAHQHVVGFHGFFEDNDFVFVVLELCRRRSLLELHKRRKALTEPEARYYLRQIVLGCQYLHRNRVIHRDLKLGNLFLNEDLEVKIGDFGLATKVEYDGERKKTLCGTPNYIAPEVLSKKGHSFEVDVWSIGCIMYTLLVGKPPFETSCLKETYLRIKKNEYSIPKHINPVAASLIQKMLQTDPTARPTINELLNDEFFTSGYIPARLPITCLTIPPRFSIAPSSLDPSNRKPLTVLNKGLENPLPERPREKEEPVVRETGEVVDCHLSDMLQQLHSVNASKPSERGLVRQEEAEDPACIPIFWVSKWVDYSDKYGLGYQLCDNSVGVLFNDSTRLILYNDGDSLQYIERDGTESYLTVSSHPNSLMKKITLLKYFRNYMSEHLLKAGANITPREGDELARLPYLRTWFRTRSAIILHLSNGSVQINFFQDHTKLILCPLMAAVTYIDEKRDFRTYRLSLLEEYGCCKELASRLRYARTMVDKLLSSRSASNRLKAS
VDR inhibitor: inhibitors of human vitamin D receptor. P11473. VDR-SRC2-3 peptide fluorescence polarization, 2 h. Potency, µM, for the others: max response, negative = inhibition, most hits filed as inhibitors. 0.93% of 400,000 active. AID 504847; further: potency means the concentration at half of the fitted maximal effect; on the % scale 0 is the no-effect control and ±100 the full control effect
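Signal is fluorescence polarization, reporting how far test compounds block the interaction of VDR with the SRC2-3 coregulator peptide after a 2 h room-temperature incubation.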
An asterisk follows results filed as active. A selection: hits, their analogues and other compounds. The true share with any hit is near 3.1%. Unless noted, the call rests on the fitted dose curve; in most records, active means well fitted curve in the direction sought with a large enough effect; inconclusive means small, poorly fitted or top-dose-only effect, or another doubt; inactive means no such curve, though single readings can be large; an effect the other way counts as inactive or inconclusive.

How did O=C(Nc1nccs1)C1CCCN(S(=O)(=O)c2cccnc2)C1 (stereo not drawn) do in these assays?
uPA surface inh: 3.4%; TSG101-PTAP inh: -3.6%; TSHR antag: 14.7; PLK1 PBD inh: 21.2µM*; VDR inhibitor: -26.3%

What do the screens show for `Cc1cc(C)c(C#N)c(SCc2nnc(-c3ccccc3)o2)n1`?
uPA surface inh: -6.7%; TSG101-PTAP inh: -0.6%; TSHR antag: -7.3; PLK1 PBD inh: -15.0%; VDR inhibitor: -12.6%

What do the screens show for `CCC(=O)Nc1sc(Cc2ccccc2)c(C)c1C(N)=O`?
uPA surface inh: -8.1%; TSG101-PTAP inh: -1.4%; TSHR antag: -2.7; PLK1 PBD inh: 26.7µM*; VDR inhibitor: -9.0%

Results for COc1ccccc1C(=O)Nc1nc2nc(C)cc(=O)n2[nH]1 ?
VDR inhibitor: 15.5%

Results for Cc1noc(C)c1COC(=O)CCOc1ccccc1 ?
uPA surface inh: 2.3%; TSG101-PTAP inh: -0.2%; TSHR antag: 5.5; PLK1 PBD inh: -5.2%; VDR inhibitor: 10.2%

Results for COCCC(=O)N1CCC(Oc2ccc(C(=O)N(C)C(C)c3ccon3)cc2)CC1 (stereo not drawn) ?
uPA surface inh: 2.6%; TSG101-PTAP inh: -1.7%; TSHR antag: -11.3; PLK1 PBD inh: 26.7µM*; VDR inhibitor: -24.9%

What do the screens show for `CCOC(=O)c1c(NC(=O)c2cc(-c3ccccc3OC)on2)sc(C)c1C`?
VDR inhibitor: 79.4µM*

How did COc1cc(-c2cc(C(=O)Nc3cccc(C(C)=O)c3)c3ccccc3n2)cc(OC)c1OC do in these assays?
uPA surface inh: 6.9%; TSG101-PTAP inh: -3.8%; TSHR antag: 5.6; PLK1 PBD inh: -7.6%; VDR inhibitor: -3.2%

What do the screens show for `Cc1ccc(S(=O)(=O)c2cn(CC(=O)Nc3ccc4c(c3)OCO4)c3ccc(C)cc3c2=O)cc1`?
VDR inhibitor: -7.8%

Results for O=C(NCc1ccccn1)C(F)(F)C(F)(F)C(=O)NCc1ccccn1 ?
uPA surface inh: 0.1%; TSG101-PTAP inh: -7.2%; TSHR antag: 3.4; PLK1 PBD inh: -1.4%; VDR inhibitor: -5.0%

What do the screens show for `CCCNC(=O)C1(C)CCN(CCC(=O)c2ccc(Br)cc2)C1` (stereo not drawn)?
PLK1 PBD inh: 10.6µM*

How did O=C(c1ccccc1)c1coc2c1C(=O)c1ccccc1C2=O do in these assays?
uPA surface inh: 7.2%; TSG101-PTAP inh: 1.5%; TSHR antag: 33.3; PLK1 PBD inh: -7.0%; VDR inhibitor: 7.7%

How did COc1ccc(-c2csc(NC(=O)c3ccccc3NS(=O)(=O)c3ccc(F)c(F)c3)n2)cc1 do in these assays?
uPA surface inh: -6.5%; TSG101-PTAP inh: -7.7%; TSHR antag: -87.7*; PLK1 PBD inh: 21.2µM*; VDR inhibitor: -5.9%

Results for COC(=O)c1cn(C(=O)c2cc(OC)c(OC)c(OC)c2)c2ccccc12 ?
uPA surface inh: -7.2%; TSG101-PTAP inh: -1.0%; TSHR antag: 33.0; PLK1 PBD inh: -3.4%; VDR inhibitor: -4.8%

What do the screens show for `N#Cc1nc(Cc2ccccc2)oc1NCc1cccnc1`?
uPA surface inh: -3.1%; TSG101-PTAP inh: -3.9%; TSHR antag: -4.6; PLK1 PBD inh: -1.0%; VDR inhibitor: -8.2%

What do the screens show for `O=C(c1c(F)c(F)c(F)c(F)c1F)N1CCN(c2cccc(C(F)(F)F)c2)CC1`?
uPA surface inh: 2.5%; TSG101-PTAP inh: -2.2%; TSHR antag: -3.2; PLK1 PBD inh: 5.97µM*; VDR inhibitor: inconclusive

What do the screens show for `CCc1nc2ccccc2n1CC(=O)N1CCN(Cc2ccccc2)CC1`?
uPA surface inh: -3.3%; TSG101-PTAP inh: -1.3%; TSHR antag: 8.6; PLK1 PBD inh: 21.2µM*; VDR inhibitor: -0.4%

What do the screens show for `CCOC(=O)C1=CC[C@@H](c2ccccc2)N(S(=O)(=O)c2ccc(C)cc2)[C@@H]1C#N`?
PLK1 PBD inh: 15µM*

How did Cc1ccc(S(=O)(=O)N2C(c3ccc(Cl)c(Cl)c3)CC=C(C(=O)O)C2c2ccc(Cl)cc2)cc1 (stereo not drawn) do in these assays?
PLK1 PBD inh: 26.7µM*

What do the screens show for `CSc1n[nH]c2nc3c(c(=O)n12)C1(CCCC1)Cc1ccccc1-3`?
uPA surface inh: 1.1%; TSG101-PTAP inh: 2.4%; TSHR antag: 3.1; PLK1 PBD inh: inconclusive; VDR inhibitor: -3.2%
